26 molecules from PubChem BioAssay (Tox21) can be followed below.

Unmarked numbers belong to inactive results. Results filed as inconclusive are left out. The source made the active and inactive calls. Unless noted, calls follow the shape of the full dose curve.

For test [1], the target named is Estrogen receptor (Homo sapiens) (UniProt P03372). Put plainly: qHTS assay to identify small molecule agonists of the estrogen receptor alpha (ER-alpha) signaling pathway in the presence of an antagonist (AID 1259383). Also: top concentration of the series differs between compounds; nearly all actives have a fitted effect of over 15% in size. The settings on record: VM7Luc4E2 cells, ERE-luciferase, +ICI-182,780, 22 h; series mostly up to 92.4 µM. The essentials: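 Luminescent ERE-luciferase reporter, VM7Luc4E2 cells (endogenous ER-alpha); 10.0nM ICI-182,780 final; 15-point compound titration; 22hr at 37C; ONE-Glo, 30min RT.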
A general note: Quantitative high-throughput screening tests each substance at several concentrations.

Test [2] can be described thus: qHTS assay to identify small molecule agonists or antagonists of the thyroid stimulating hormone receptor (TSHR) signaling pathway - wild type cell line counter screen (AID 1259384). Conditions: HEK293 wild type, cAMP HTRF counter-screen, active compounds read high; series mostly up to 92.4 µM. The essentials: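 Wild-type Hek293 cells, 800/well, 18 h at 37C, then compound with Ro20-1724 for 30 min RT. cAMP by HTRF (cAMP-d2/anti-cAMP cryptate), 1 h RT, fluorescence read. 15 concentrations, triplicates.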

The target in test [3] is Thyrotropin receptor (Homo sapiens) (UniProt P16473). The test can be described thus: qHTS assay to identify small molecule antagonists of the thyroid stimulating hormone receptor (TSHR) signaling pathway (AID 1259385). Also: nearly all actives have a fitted effect of over 20% in size. The settings on record: TSHR-HEK293 cAMP HTRF, TSH-stimulated antagonist mode; series mostly up to 92.4 µM. In outline:
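TSHR-HEK293 cells (800/well) plated 18 h, then compounds with Ro20-1724 and TSH at 1.5 ng/mL final, 30 min at room temperature. cAMP quantified by HTRF (cAMP-d2/anti-cAMP-cryptate, 1 h); 15 concentrations in triplicate.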

A short description of test [4]: qHTS assay to identify small molecule antagonists of the progesterone receptor (PR) signaling pathway - cell viability counter screen (AID 1346798; active = well fitted curve in the direction sought with a large enough effect in the repeat runs; an effect the other way counts as inactive or inconclusive; also: nearly all actives have a fitted effect of over 50% in size). The settings on record: PR-UAS-bla HEK293T viability, CellTiter-Glo luminescence, 16 h; series mostly up to 92.4 µM. In outline: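 Same-well multiplex: after 16 hr at 37C with compound and R5020 stimulation, HEK293T cells carrying a UAS-bla reporter received LiveBLAzer substrate (2 hr RT), then CellTiter-Glo (30 min RT) for luminescent viability.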

Test [5] in a line: qHTS assay to identify small molecule agonists of the progesterone receptor (PR) signaling pathway - cell viability counter screen (AID 1346799). Also: nearly all actives have a fitted effect of over 45% in size. Also: potency is read from the fitted curve at half-maximal effect. The settings on record: PR-UAS-bla HEK293T viability, CellTiter-Glo luminescence, 16 h; series mostly up to 92.4 µM. In outline:
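Counter screen for cytotoxicity: compound-treated PR-UAS-bla HEK293T cells (16 hr, 37C, 5% CO2) were assayed with CellTiter-Glo, luminescence measured after 30 min at room temperature.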

Test [6] can be described thus: qHTS assay to identify small molecule agonists of the TGF-beta/Smad signaling pathway - cell viability counter screen (AID 1346829; active = well fitted curve in the direction sought with a large enough effect in the repeat runs; an effect the other way counts as inactive or inconclusive; also: top concentration of the series differs between compounds; nearly all actives have a fitted effect of over 45% in size). Conditions: SBE-bla HEK293T viability, CellTiter-Glo luminescence, 5 h; series mostly up to 76.8 µM. In outline:
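SBE-bla HEK 293T cells plated overnight, compound exposure 5 hr at 37 C. Viability read in the same wells by CellTiter-Glo luminescence after 30 min at room temperature, following the beta-lactamase read.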

A short description of test [7]: qHTS assay to identify small molecule agonists of the estrogen receptor alpha (ER-alpha) signaling pathway in the presence of an antagonist - cell viability counter screen (AID 1259386; active = well fitted curve in the direction sought with a large enough effect in the repeat runs; an effect the other way counts as inactive or inconclusive;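 also: cells exposed to compounds for 22 h at 37 °C before the viability read; nearly all actives have a fitted effect of over 30% in size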). The settings on record: VM7Luc4E2 viability, CellTiter-Fluor fluorescence, 22 h; series mostly up to 92.4 µM. The essentials: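 Using estrogen-depleted VM7Luc4E2 cells, the 15-concentration compound series was applied together with 10.0nM ICI-182,780 and incubated 22hr at 37C/5% CO2. Cell viability was then scored by CellTiter-Fluor.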

The target in test [8] is Progesterone receptor (Homo sapiens) (UniProt P06401). The test can be described thus: qHTS assay to identify small molecule agonists of the progesterone receptor (PR) signaling pathway (AID 1346784). Also: nearly all actives have a fitted effect of over 30% in size. Also: potency is read from the fitted curve at half-maximal effect. Conditions: PR-UAS-bla HEK293T, beta-lactamase FRET ratio, 16 h; series mostly up to 92.4 µM. The essentials: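 Agonist mode, quantitative HTS format in a HEK 293T line expressing a UAS-controlled beta-lactamase reporter; 16 hr compound exposure at 37C in 2% charcoal-stripped FBS, then LiveBLAzer B/G FRET fluorescence.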

Test [9] has the same target. Put plainly: qHTS assay to identify small molecule antagonists of the progesterone receptor (PR) signaling pathway (AID 1346795; active = well fitted inhibition curve with a large enough effect in the signal ratio in the repeat runs, not every such curve was filed as active; the % refers to the signal ratio; also: potency is read from the fitted curve at half-maximal effect). Conditions: PR-UAS-bla HEK293T, beta-lactamase FRET ratio, 16 h; series mostly up to 92.4 µM. The essentials: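 HEK293T PR-UAS-bla reporter cells in charcoal-stripped serum (2%) received compound after a 6 hr settling period, followed by R5020 agonist at 1 nM final; 16 hr incubation preceded the FRET substrate step and fluorescence measurement.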

A short description of test [10]: qHTS assay to identify small molecule antagonists of the TGF-beta/Smad signaling pathway - cell viability counter screen (AID 1346824; active = well fitted curve in the direction sought with a large enough effect in the repeat runs; an effect the other way counts as inactive or inconclusive; also: nearly all actives have a fitted effect of over 50% in size). The settings on record: SBE-bla HEK293T viability, CellTiter-Glo luminescence; series mostly up to 76.8 µM. In outline: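 SBE-bla HEK 293T cells, incubated overnight, then compound plus 0.25 ng/mL TGF-beta1 (stock added) for 5 hr at 37 C. Viability was read in the same wells by CellTiter-Glo luminescence after 30 min at room temperature.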
% is scaled to controls: 0 for no effect and ±100 for the full control effect.

Chain of Thyrotropin receptor (Homo sapiens) (P16473 whole entry, looked up): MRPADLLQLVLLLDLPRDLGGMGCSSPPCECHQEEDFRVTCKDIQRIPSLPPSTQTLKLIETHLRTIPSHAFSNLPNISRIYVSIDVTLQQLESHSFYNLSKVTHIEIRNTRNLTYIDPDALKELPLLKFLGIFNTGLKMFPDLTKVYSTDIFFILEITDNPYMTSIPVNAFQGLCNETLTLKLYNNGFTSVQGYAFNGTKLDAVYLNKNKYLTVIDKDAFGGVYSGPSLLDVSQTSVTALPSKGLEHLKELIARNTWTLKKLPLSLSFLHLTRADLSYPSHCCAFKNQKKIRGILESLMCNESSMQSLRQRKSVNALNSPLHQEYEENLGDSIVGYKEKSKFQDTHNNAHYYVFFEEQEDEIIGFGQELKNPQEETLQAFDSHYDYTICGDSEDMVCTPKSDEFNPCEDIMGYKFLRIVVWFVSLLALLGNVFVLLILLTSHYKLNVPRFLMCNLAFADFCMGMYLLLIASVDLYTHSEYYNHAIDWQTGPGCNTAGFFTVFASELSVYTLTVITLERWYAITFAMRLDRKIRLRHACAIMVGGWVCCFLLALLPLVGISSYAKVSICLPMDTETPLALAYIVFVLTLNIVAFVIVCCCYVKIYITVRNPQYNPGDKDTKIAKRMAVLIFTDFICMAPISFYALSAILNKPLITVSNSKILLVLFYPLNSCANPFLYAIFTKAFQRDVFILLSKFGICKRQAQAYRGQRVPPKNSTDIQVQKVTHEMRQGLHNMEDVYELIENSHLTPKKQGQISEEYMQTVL
Chain of Progesterone receptor (Homo sapiens) (P06401 whole entry, looked up): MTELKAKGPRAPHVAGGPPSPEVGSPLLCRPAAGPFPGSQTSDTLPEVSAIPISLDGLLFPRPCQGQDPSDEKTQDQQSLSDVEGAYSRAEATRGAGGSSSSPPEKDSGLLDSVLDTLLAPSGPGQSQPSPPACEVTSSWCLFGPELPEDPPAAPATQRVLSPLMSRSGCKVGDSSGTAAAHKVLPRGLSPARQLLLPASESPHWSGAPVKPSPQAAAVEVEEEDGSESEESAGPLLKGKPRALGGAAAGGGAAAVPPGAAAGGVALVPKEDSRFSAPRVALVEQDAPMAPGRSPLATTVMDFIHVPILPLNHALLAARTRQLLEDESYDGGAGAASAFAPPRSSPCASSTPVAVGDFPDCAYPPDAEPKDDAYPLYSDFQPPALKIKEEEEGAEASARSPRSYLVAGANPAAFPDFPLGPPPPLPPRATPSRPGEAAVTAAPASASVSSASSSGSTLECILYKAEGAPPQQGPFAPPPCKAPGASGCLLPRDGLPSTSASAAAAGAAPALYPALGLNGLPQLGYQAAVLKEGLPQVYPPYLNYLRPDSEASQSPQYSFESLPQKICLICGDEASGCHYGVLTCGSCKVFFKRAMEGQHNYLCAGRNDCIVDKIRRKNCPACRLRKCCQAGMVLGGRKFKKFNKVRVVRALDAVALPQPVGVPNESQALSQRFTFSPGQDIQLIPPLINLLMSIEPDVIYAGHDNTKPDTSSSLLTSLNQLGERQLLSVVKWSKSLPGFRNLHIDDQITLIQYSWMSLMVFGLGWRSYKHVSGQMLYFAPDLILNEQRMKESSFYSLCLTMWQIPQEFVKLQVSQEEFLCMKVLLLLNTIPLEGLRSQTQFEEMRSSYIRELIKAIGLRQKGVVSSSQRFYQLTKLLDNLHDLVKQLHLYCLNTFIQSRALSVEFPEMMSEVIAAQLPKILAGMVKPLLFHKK
Chain of Estrogen receptor (Homo sapiens) (P03372 whole entry, looked up): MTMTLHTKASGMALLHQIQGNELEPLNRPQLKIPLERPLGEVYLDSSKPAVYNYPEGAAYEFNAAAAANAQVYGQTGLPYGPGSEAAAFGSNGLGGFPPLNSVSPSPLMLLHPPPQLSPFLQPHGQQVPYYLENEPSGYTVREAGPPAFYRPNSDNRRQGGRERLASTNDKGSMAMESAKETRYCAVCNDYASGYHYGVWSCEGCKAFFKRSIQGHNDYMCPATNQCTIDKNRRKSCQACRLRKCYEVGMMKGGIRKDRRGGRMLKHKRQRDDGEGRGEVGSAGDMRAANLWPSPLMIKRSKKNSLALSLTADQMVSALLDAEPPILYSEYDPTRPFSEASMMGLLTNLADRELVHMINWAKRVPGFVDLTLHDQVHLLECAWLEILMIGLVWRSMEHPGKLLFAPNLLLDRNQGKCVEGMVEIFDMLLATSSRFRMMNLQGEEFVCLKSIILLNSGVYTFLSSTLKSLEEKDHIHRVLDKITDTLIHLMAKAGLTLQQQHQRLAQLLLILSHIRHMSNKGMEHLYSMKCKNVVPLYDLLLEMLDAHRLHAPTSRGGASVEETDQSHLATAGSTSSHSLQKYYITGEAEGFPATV

As for `CCN1CCN(C(=O)N[C@@H](C(=O)N[C@@H]2C(=O)N3C(C(=O)O)=C(CSc4nnnn4C)CS[C@H]23)c2ccc(O)cc2)C(=O)C1=O`, the Potency result in [1] and in test [5] was “inactive” each time. Also, the call in [2], in test [3], in test [4] and in [6] was inactive.
`CCCCCCCCCCCBr`: the Potency entry in test [1], in test [8], in test [9] and in test [5] was “inactive” in each case. The outcome in test [7], in [10] and in test [6] was inactive.
As to `CN1C(CCl)Nc2cc(Cl)c(S(N)(=O)=O)cc2S1(=O)=O` (configuration not stated), the Potency entry in test [1], in [8], in [9] and in test [5] was “inactive” in each case. Also, the result in test [7], in test [4], in [10] and in test [6] was inactive.
Turning to `C=CCCCCCCCCCCCCCC`, in test [1], the activation was -0.0008% [at 19 µM]. For the same molecule, the cAMP activity change in test [2] was 3.16% [at 18.9 µM]. For the same molecule, the activity change, negative = inhibition in test [3] is 0.749% [at 19 µM]; in test [9], 7.49% [at 18.9 µM]. For the same molecule, the activity change, negative = cytotoxicity was 6.76% [at 18.9 µM] in test [4], 11.1% [at 19 µM] in [5] and 9.91% [at 15.8 µM] in test [6].
As to `CCCCS`, the Potency entry in test [1], in test [8], in test [9] and in test [5] was “inactive” each time. Besides, the result in test [2], in test [7], in [4], in [10] and in test [6] was inactive.
In the case of `C=CCCCCCCCCOC(C)=O`, the Potency result in test [1], in test [8], in test [9] and in test [5] was “inactive” each time. For the same molecule, the outcome in [7], in test [4], in test [10] and in test [6] was inactive.
On to `c1cc2ccc3ccc4ccc5cccc6c(c1)c2c3c4c56`, for which the cAMP activity change in test [2] is 5.35% [at 3.27 µM]. For the same molecule, the values for the activity change, negative = inhibition in test [3] and in test [9] were -1.71% [at 3.27 µM] and 17.5% [at 3.27 µM], respectively. For the same molecule, the figures for the activity change, negative = cytotoxicity in [7] and in test [4] were 1.86% [at 3.27 µM] and 2.42% [at 3.27 µM], respectively. The Potency in test [8] is 0.385 µM (active). Further, the viability change, negative = cytotoxic in test [10] was 5.15% [at 2.72 µM].
Turning to `N=C(N)N`, the molecule was classed as inactive in test [2], in test [3], in test [7], in [4] and in [6]. Besides, the Potency entry in [8], in test [9] and in test [5] was “inactive” each time.
For `Nc1ccc(C(=O)NCC(=O)O)cc1`, the Potency entry in test [1], in test [8], in test [9] and in test [5] was “inactive” each time. The result in test [7], in test [10] and in [6] was inactive.
For `COc1cc(NS(=O)(=O)c2ccc(N)cc2)ncn1`, the call in test [2], in test [3], in [7], in [4], in [10] and in test [6] was inactive. Moreover, the Potency entry in test [8], in [9] and in [5] was “inactive” throughout.
On to `COc1ccc2cc(CCC(C)=O)ccc2c1`, for which the molecule was classed as inactive in test [2], in test [3], in test [7], in [4] and in test [6]. In addition, in test [8], the Potency result is “inactive”. Moreover, the Potency in [9] was 13.3 µM (active).
For the molecule `O=P(O)(O)C(O)(Cc1cccnc1)P(=O)(O)O`, the Potency result in test [1], in test [8] and in test [5] was “inactive” each time. For the same molecule, the outcome in test [7], in test [10] and in [6] was inactive.
Turning to `Cc1ccc(O)c([N+](=O)[O-])c1`, the Potency entry in test [1] and in [9] was “inactive” in each case. Moreover, the Potency in test [5] is 24.6 µM (active). Besides, the outcome in [10] and in test [6] was inactive.
With `Cc1ccc2ccccc2n1`, the result in test [2], in test [3], in test [7], in [4], in test [10] and in test [6] was inactive. The Potency result in [8], in test [9] and in test [5] was “inactive” each time.
For `CC12CCCC=C1C(=O)OC2=O` (configuration not stated), the result in [2], in test [3], in test [7], in [4], in test [10] and in [6] was inactive. Further, the Potency entry in test [8], in [9] and in [5] was “inactive” in each case.
Consider `C=CCON/C(CCC)=C1\C(=O)CC(C)(C)C(C(=O)OC)=C1O`, for which the result in test [2], in [3], in [7], in test [4], in test [10] and in [6] was inactive. Further, the Potency result in [8], in test [9] and in [5] was “inactive” each time.
Turning to `CC(C)C(C)C`, the molecule was classed as inactive in test [2], in test [3], in [7], in test [4] and in test [6]. For the same molecule, the Potency result in test [8], in test [9] and in test [5] was “inactive” throughout.
As for `CC(C)(Sc1cc(C(C)(C)C)c(O)c(C(C)(C)C)c1)Sc1cc(C(C)(C)C)c(O)c(C(C)(C)C)c1`, the molecule was classed as inactive in [2], in [3], in [7], in test [4], in test [10] and in test [6]. For the same molecule, the Potency entry in test [8] and in test [9] was “inactive” throughout.
As to `CCCCCCCCS(=O)(=O)O`, the molecule was classed as inactive in test [2], in test [3], in [7] and in test [10]. Also, the Potency result in test [8], in [9] and in [5] was “inactive” in each case.
In the case of `CC(=O)OCC(=O)[C@@]1(O)CC[C@H]2[C@@H]3CCC4=CC(=O)C=C[C@]4(C)[C@H]3[C@@H](O)C[C@@]21C`, the Potency result in [1] was “inactive”. In addition, the outcome in [4], in [10] and in [6] was inactive.
On to `COc1cc(C(=O)NC2CCCNC2)cc(OC)c1OC` (configuration not stated), for which the result in test [2], in test [3], in test [7], in [4] and in [10] was inactive. The Potency result in test [8] and in test [9] was “inactive” each time.
Consider `CCO/C=C1\N=C(c2ccccc2)OC1=O`, for which the molecule was called inactive in [2], in test [3], in test [7], in test [4], in test [10] and in test [6]. For the same molecule, the Potency entry in test [8], in test [9] and in test [5] was “inactive” each time.
`CC(=O)c1ccc(O)c(C(N)=O)c1`: the call in test [2], in test [3], in test [7], in [4], in [10] and in test [6] was inactive. The Potency result in test [8], in test [9] and in test [5] was “inactive” in each case.
As to `C[C@H]1COc2c(C3(N)CC3)c(F)cc3c(=O)c(C(=O)O)cn1c23`, the outcome in [2], in test [3], in test [7], in test [4], in [10] and in test [6] was inactive. For the same molecule, the Potency entry in [8], in [9] and in [5] was “inactive” throughout.
Turning to `C[Si](C)(C)O[Si](O)(O)O`, the Potency result in test [1], in test [8] and in test [5] was “inactive” throughout. The outcome in test [7], in test [10] and in test [6] was inactive.
Take `CCCCCC(CC)OC(=O)CCCOc1ccc(Cl)cc1Cl` (configuration not stated): the outcome in test [2], in test [3], in test [7], in test [4], in test [10] and in test [6] was inactive. Moreover, the Potency entry in test [8], in [9] and in test [5] was “inactive” each time.
